Bioassay records as filed in PubChem BioAssay.
BAZ2B block: qHTS Assay for Inhibitors of BAZ2B. AlphaScreen BAZ2B-H3K14Ac peptide displacement. Potency, µM (titrated, usually from 114 µM), for the others: at the highest dose activity change, negative = inhibition, actives largely listed as inhibitors. 360,000 compounds, 4.4% hits. AID 504333, 2011; note: potency is the fitted concentration of half-maximal effect; % is set by controls: 0 for no effect and ±100 for the full control effect; nearly all actives have a fitted effect of over 60% in size
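AlphaScreen displacement: compounds (up to 110uM) incubated 30 min at room temperature with a preformed 50 nM BAZ2B/50 nM biotinylated H3K14Ac peptide complex in PBS pH 7.4 with Tween-20. Donor and acceptor beads at 10 ug/mL final added, 20 min light-protected before reading.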
HP1b binding inh: HTS for Inhibitors of HP1-beta Chromodomain Interactions with Methylated Histone Tails; AlphaScreen HP1-beta / biotin-H3K9me3 peptide binding; Potency, µM (top dose mostly 114 µM), for the others: top-dose activity change, negative = inhibition, hits mostly inhibitors; 390,000 compounds, 0.56% hits; AID 540317, 2011; note: potency is the fitted concentration of half-maximal effect; nearly all actives have a fitted effect of over 70% in size
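Compound inhibition of the preformed complex between 50 nM HP1-beta and 50 nM biotinylated H3K9me3 peptide was read by AlphaScreen. Buffer was PBS pH 7.4 with 0.01% Tween-20. Incubations ran 30 min at room temperature, with 10 ug/mL donor/acceptor beads.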
Six1-Eya2 inh: qHTS Assay for Inhibitors of the Six1/Eya2 Interaction; Homeobox protein SIX1 (Homo sapiens) + Protein phosphatase EYA2 (Homo sapiens), …; AlphaScreen GST-Six1/His-Eya2 binding, biochemical; hits give low values; activity change, % (test concentration not listed); 360,000 compounds, 0.56% hits; in the data active = activity change below about -65%; inconclusive = mostly about -30% to -63%; note: % is set by controls: 0 for no effect and ±100 for the full control effect
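Compounds are tested against tagged Six1 and Eya2 proteins bridged by glutathione donor and nickel acceptor beads; after a one-hour incubation at 37 °C without light, AlphaScreen emission is recorded.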
JMJD2A Tudor: qHTS Assay for Inhibitors of JMJD2A-Tudor Domain; Potency, µM (series often up to 114 µM), for inactives: top-dose activity change, negative = inhibition, actives largely listed as inhibitors; Lysine-specific demethylase 4A (Homo sapiens), O75164; 390,000 compounds, 4.4% hits; AlphaScreen JMJD2A-Tudor / H3K4me3 peptide binding; note: potency is the fitted concentration of half-maximal effect; % is set by controls: 0 for no effect and ±100 for the full control effect; nearly all actives have a fitted effect of over 50% in size
CtBP-E1A inh: qHTS Assay for Inhibitors of the CtBP/E1A Interaction. activity change, % (concentration not given with the values). 340,000 compounds, 0.49% hits. CtBP / adenovirus E1A interaction (AlphaScreen). AlphaScreen GST-E1A/His-CtBP binding, 1536-well; hits give low values; in the data active = activity change below about -65%; inconclusive = mostly about -30% to -63%; note: % is set by controls: 0 for no effect and ±100 for the full control effect
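AlphaScreen with 125 nM GST-E1A and 125 nM His-CtBP (5X stocks) in Tris pH 8.0, 300 mM NaCl, BSA, Tween 20, TCEP. Compounds preincubated 2 h at 37 deg C, then glutathione donor/nickel acceptor beads added for 1 h at 37 deg C in dark.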
G9a block: qHTS Assay for Inhibitors of Histone Lysine Methyltransferase G9a. Histone-lysine N-methyltransferase EHMT2 (Homo sapiens), Q96KQ7. G9a H3K9 monomethylation, AlphaScreen, 2 h. Potency, µM (doses to about 102 µM), for the others: top-dose activity, negative = inhibition, usual class: inhibitors. 350,000 compounds, 8.8% hits. AID 504332, 2011; note: potency is the fitted concentration of half-maximal effect; % is set by controls: 0 for no effect and ±100 for the full control effect; nearly all actives have a fitted effect of over 75% in size
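Methyltransferase reactions run at room temperature for 2 h (20 nM enzyme, 500 nM biotin-H3K9 peptide, 20 uM SAM) after a 15 min compound preincubation; product detected by AlphaScreen beads and anti-H3K9me1 antibody.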
* = called active by the depositor; ? = inconclusive; . = not tested or not shown; ! = not active in a repeat; [ ] = remark or other dose. Sampled rows, rich in hits. Any-hit rate of the full collection: about 10%. Unless noted, calls come from the whole dose curve; as a rule, active = well fitted inhibition curve with a large enough effect; inconclusive = small, poorly fitted or top-dose-only effect; inactive = no such curve, though single readings can be large or run the other way.

SMILES	BAZ2B block	HP1b binding inh	Six1-Eya2 inh	JMJD2A Tudor	CtBP-E1A inh	G9a block
N#Cc1cccc(N=Cc2c(O)ccc3ccccc23)c1	-3%	-25%	3	35µM*	-5	1.4µM*
CCCCn1cc(S(=O)(=O)c2cc(C)ccc2C)c(=O)c2cc(F)c(F)cc21	3%	54%	.	3%	.	-1%[59 µM]
CCOC(=O)c1ccc2[nH]c3c(c2c1)CCCC3	32µM*	?	-16	-54%	.	35µM*
CCOc1ccc(-c2cc(OC(=O)c3ccc(F)cc3)c3c(C)oc(C)c3c(=O)c2)cc1	?	-9%	.	?	.	?
Cc1cc2c(n1-c1ccc(C(=O)NCCc3ccc(Cl)cc3)cc1)CCC(C)C2 (configuration not stated)	-8%	22%	.	-25%	.	-21%[59 µM]
CCOC(=O)C1CCCN(C(=S)Nc2ccc(Nc3ccccc3)cc2)C1 (configuration not stated)	35µM*	?	-22	56µM*	-10	25µM*
CCC(Sc1nc(-c2ccccc2)[nH]c1S(=O)(=O)c1ccc(C)cc1)C(=O)O (configuration not stated)	-13%	39%	.	-12%	.	13µM*
c1ccc(-c2ccc(C3=Nn4c(Cn5nnc6ccccc65)nnc4SC3)cc2)cc1	6%[57.1 µM]	16µM*	-12	?	-9	8.9µM*
COc1ccc(-c2nn3c(-c4ccccc4C)nnc3c3ccccc23)cc1	3%	41%	.	-15%	.	6%[59 µM]
Oc1ccc(-c2csc(-c3ccccc3)n2)cc1O	56µM*	?	-11	40µM*	-15	?
COC(=O)[C@H]1[C@H]2C[C@@H]3c4[nH]c5cc(OC)ccc5c4CCN3C[C@H]2C[C@@H](OC(=O)c2cc(OC)c(OC)c(OC)c2)[C@@H]1OC	28µM*	?	?	56µM*	-28	22µM*!
O=C1CN(C(=O)COc2ccc(Cl)cc2)C(c2ccc(F)cc2)c2cc(Cl)ccc2N1 (configuration not stated)	-8%	-1%	.	-29%	.	-33%[59 µM]
CC(=O)c1cn(-c2ccc([N+](=O)[O-])cc2)c(=O)n(C)c1=O	.	58%	-11	3%	6	.
CCn1c(SCC(=O)c2ccc(OC)cc2)nnc1C(C)NC(=O)c1ccc(OC)cc1 (configuration not stated)	-6%	25%	0	-15%	0	45µM*
CN1CCN(C(c2ccccc2Cl)c2sc3nc(-c4ccco4)nn3c2O)CC1 (configuration not stated)	5%	47%	.	-18%	.	-22%[59 µM]
Cc1ccc(-c2cc3c(n2-c2ccc(F)cc2)CC(C)(C)CC3=O)cc1	-25%	-8%	.	-24%	.	-31%[59 µM]
O=C(N/N=C/c1ccccc1O)c1cc[n+]([O-])cc1	20µM*	66%	-78*	35µM*	-94*	-4%
COc1ccccc1CNC(=O)CCC(=O)N1CC2CCCN2c2ccccc21 (configuration not stated)	-32%	8%	.	-35%	.	-25%[59 µM]
O=C1NN=C(CSc2n[nH]c(=S)s2)CS1	79µM*	-35%	-6	18µM*	.	2.5µM*
Cn1cccc1C(=O)N1CCC2(CC1)CCN(c1cccc(-c3ccccc3)c1)CC2	.	.	.	.	.	-19%[12.7 µM]
Cc1ccc(N2CC(C(=O)N3CCC(C(=O)Nc4nnc(C(C)C)s4)CC3)CC2=O)cc1 (configuration not stated)	12%	-14%	-1	-4%	-2	45µM*
CCCSc1ncc(Cl)c(C(=O)N(Cc2ccc(N(C)C)cc2)C2CCS(=O)(=O)C2)n1 (configuration not stated)	22µM*	-7%	.	56µM*	.	?
CCc1ccc(Oc2c(C(F)(F)F)oc3c(CN4CCC(C)CC4)c(O)ccc3c2=O)cc1	-1%	38%	.	7%	.	4%[59 µM]
Cc1cccc(OCc2n[nH]c(=S)o2)c1C	56µM*	50%	-3	-13%	.	20µM*
CCN(CC(=O)NCc1ccc(F)cc1)C(=O)c1ccc(Cl)cc1	-1%	21%	2	-7%	.	14%
SMILES	BAZ2B block	HP1b binding inh	Six1-Eya2 inh	JMJD2A Tudor	CtBP-E1A inh	G9a block
Nc1cc(=O)[nH]c(=S)n1-c1ccccc1	7%	10%	8	-19%	-6	?
Cn1c(=O)n(C)c2cc(NS(=O)(=O)c3ccc(F)cc3)c(NCc3ccccc3)cc21	-37%	-6%	.	?	.	11µM*
CCSc1oc(-c2ccc(F)cc2)nc1S(=O)(=O)c1ccc(C)cc1	3%	78%	.	8%	.	18µM*
O=C(CCn1c(=S)[nH]c2ccccc2c1=O)NCC1CCCO1 (configuration not stated)	1%	41%	-3	50µM*	5	?
Cc1cc2c(cc1NS(=O)(=O)c1ccc(Br)cc1)n(C)c(=O)c(=O)n2C	-7%	0%	.	-4%	.	12%[59 µM]
CCN1C(c2ccc(F)cc2)=CS/C1=C(\C#N)c1nnc2n1-c1ccccc1SC2	?	-16%	-11	?	-16	32µM*
CN(C)/C=C/C(=O)/C=C/c1cn(-c2ncc(C(F)(F)F)cc2Cl)c2ccccc12	-11%	-6%	-10	-26%	0	10µM*
COc1ccccc1COCC(O)CNCC1(N2CCCCC2)CCCCC1 (configuration not stated)	?	?	1	1.8µM*	0	4.5µM*
Cc1cccc(NC(=O)C2CCN(c3nnc(C)c4c(C)n(-c5ccccc5)nc34)CC2)c1C	-4%	9%	.	-8%	.	-3%[59 µM]
COC(=O)c1c(-c2ccc(Cl)cc2)noc1N1CCN(c2ccc(F)cc2)CC1	?	20%[57 µM]	.	-13%	.	13%[59 µM]
CCOC(=O)C1CCCN(C(=O)c2cc3c(=O)n(C)c4ccccc4c3s2)C1 (configuration not stated)	.	32%	.	-17%	.	3%[59 µM]
O=C(Oc1ccc(C(=S)N2CCOCC2)cc1Cl)c1ccccc1F	-31%	-14%	-10	-35%	.	-9%[0.501 µM]
CCc1nnc(N/N=C\c2ccc(OC(C)=O)c(OC)c2)n1N	?	33%	-3	-25%	?	?
Cc1cc(Cl)ccc1Oc1ncnc2onc(C)c12	-10%	28%	5	-25%	.	2%
O=C(NCCc1ccc(Cl)cc1)c1cnc2n(c1=O)CCS2	11%	23%	2	-21%	2	45µM*
Cc1cc2oc(=O)cc(CN3CCCCC3)c2cc1C	8%	23%	2	-3%	-2	-5%
COc1cc(/C=C2/C(=N)N3C(=NC2=O)SN=C3S(C)(=O)=O)ccc1OC(=O)c1ccco1	?	5%	-15	?	.	?
